# From PubChem BioAssay AID504444 (National Center for Advancing Translational Sciences (NCATS), 2011)
# The campaign covered roughly 360,000 compounds. About 7,500 (2.1%) were called active. Another 20% or so got no clear call; they are omitted. Only a selection was taken, and actives are over-represented in it overall. Values without a mark were called inactive. Calls follow the shape of the dose curve; as a rule, active = well fitted inhibition curve with a large enough effect; inconclusive = small, poorly fitted or top-dose-only effect, or effect the other way; inactive = flat fitted curve, though single readings scatter.
# Assay: Nrf2 qHTS screen for inhibitors; also: nearly all actives have a fitted effect of over 60% in size
# Conditions: A549 ARE-Fluc reporter, luciferase luminescence, 18-24 h; series mostly up to 46 µM; activity change, negative = inhibition: at the top concentration
# Text: NIH Molecular Libraries Probe Production Network [MLPCN]
# NIH Chemical Genomics Center [NCGC]
# Assay Provider: Shyam Biswal, Johns Hopkins University
# Nrf2 is a transcription factor that maintains cellular redox homoestasis and protects cells from xenobiotics. Nrf2 binds to the antioxidant response element (ARE) to induce gene expression of a broad spectrum of genes that encode for antioxidants. […] Finding a small molecule that act as an inhibitor of Nrf2 function would represent a novel therapeutic target that could lead to improvement in survival of patients undergoing chemo- and/or radio- therapy.
# This is the Nrf2 activity measured in the luminescent read.
# 1. Shibata, T., et al., Genetic Alteration of Keap1 Confers Constitutive Nrf2 Activation and Resistance to Chemotherapy in Gallbladder Cancer. Gastroenterology, 2008.
# 2. Sjoblom, T., et al., The consensus coding sequences of human breast and colorectal cancers. Science, 2006. 314(5797): p. 268-74.
# NCGC Assay Protocol Summary:
# A concentration-response assay was performed with A549 ARE_Fluc cells which are suspended in 5% FBS OPTI-MEM. Five uL were dispensed into 1536-well white TC-treated plate using the Kalypsys dispenser to achieve a density of 5000 cells/well in all columns except column 1. The plate is incubated at 37deg C at 5% CO2 for 2 hours before 23 nL of compounds are added with the Kalypsys pin tool equipped with a 1,536-pin array containing 10-nL slotted pins (FP1S10, 0.457-mm diameter, 50.8 mm long; V&P Scientific). The control compounds Budesonide and Staurosporine are both added at a concentration of 2mM and Budesonide is also added as a 1:10 titration, starting at 200uM, to achieve dose-response. After an 18-24 hour incubation at 37deg C at 5% CO2, 5ul of medium is added to column 1. Afterwards 1ul of 5x of CellTiter-Fluor (Promega) is added to every well. The plate is then incubated at 37deg C at 5% CO2 for 30 minutes before they are read on the ViewLux (Perkin Elmer) for a fluorescent read Ex=405(10)/Em=525(10) for a 3 second exposure, 2x binning, and high gain. Then 3 uL of 3x BugLite is dispensed into all wells and the plate is incubated at ambient room temperature for 15 minutes. Afterwards another ViewLux read is performed using the clear filter to get a luminescent read with the settings of 40 second exposure, 2x binning, and high gain. Cytotoxicity is assessed through the first fluorescent read and then biochemical activity against Nrf2 is measured in the luminescent read.
# % is scaled to controls: 0 for no effect and ±100 for the full control effect; potency is read from the fitted curve at half-maximal effect.
Compound,Potency,"activity change, negative = inhibition"
Cc1ccc(Cl)cc1NC(=O)CCC(=O)N1CC(C)Sc2ccccc21 (stereo not drawn),–,-11.4%
COc1ccc(S(=O)(=O)NCc2cccnc2)cc1NC(=O)c1ccc(C)cc1,–,-15.4%
O=c1[nH]cnc2c1c(-c1ccccc1)cn2-c1ccc(F)cc1,25.9 µM (active),–
CC(=O)c1c(C)[nH]c(C(=O)COC(=O)c2cccs2)c1C,–,-11.4%
CCCN(c1ccc(C(C)C)cc1)S(=O)(=O)c1c(C)[nH]c(=O)[nH]c1=O,5.8 µM (active),–
CC(=O)OC1CCC2C3CCC4=C(CC(F)C(=O)C4)C3CCC12C (stereo not drawn),–,-23.5%
CSc1ccc(CN2C(=O)NC3(CCCCCC3)C2=O)cc1,18.4 µM (active),–
COc1ccc(CCNC(=O)c2ccccc2-c2ccccc2C(=O)O)cc1OC,–,-2.44%
CCC1(C)Cc2c(sc3nc(SC)[nH]c(=O)c23)CO1 (stereo not drawn),–,-5.53%
Cc1cc2nnc(SCC(=O)N3CCN(c4ccccc4)CC3)n2c(N)n1,–,10.4%
COc1ccc(Oc2coc3cc(OC(=O)c4cncc(Br)c4)ccc3c2=O)cc1,–,-23.2%
Cc1ccccc1NC(=O)Cn1c(=O)n(CCc2ccccc2)c(=O)c2ccccc21,–,-2.38%
CCOc1cc(N2CCOCC2)c(OCC)cc1NC(=O)COC(=O)[C@H](Cc1c[nH]c2ccccc12)NC(C)=O,–,-12.5%
CC(=O)Nc1ccc(NC(=O)C2CCCN(S(=O)(=O)c3ccc4c(c3)CCCC(=O)N4)C2)cc1 (stereo not drawn),–,29.4%
Cn1c(=O)c2c(-c3ccccc3Br)n(Cc3ccccc3)cc2n(C)c1=O,–,-16.6%
CCOc1ccc2[nH]c3nc(SCC(=O)NC4CCCC4)nnc3c2c1,–,3.92%
O=C(CN1CCN(c2ccc(Cl)cc2)CC1)c1ccccc1,–,-0.714%
CC[n+]1cc(C)ccc1/C=C/c1ccc(N(C)C)cc1,4.11 µM (active),–
CCCc1cc(=O)[nH]c(SCC(=O)Nc2ccc(C(=O)Nc3ccccc3OC)cc2)n1,–,-28.8%
Cc1cccc(C(=O)OCC(=O)NC(C)C2CC3CCC2C3)c1O (stereo not drawn),–,-2.64%
COc1ccc(CCNC(=O)CSc2nc3[nH]ncc3c(=O)n2-c2cccc(C(F)(F)F)c2)cc1OC,–,-14.3%
CCOC(=O)c1ccc(NC(=S)N2CCN(c3ccccn3)CC2)cc1,–,2.57%
O=C(NNC(=O)c1ccccc1O)c1ccccc1O,–,-25.8%
Cc1c(C(=O)Nc2cccc(S(=O)(=O)N3CCOCC3)c2)oc2ccccc12,–,1.34%
COc1ccc(C2(c3ccc(OC)cc3)NC(=O)N(CC(=O)Nc3cc(C)on3)C2=O)cc1,–,2.89%

Compound,Potency,"activity change, negative = inhibition"
CCN(CC)S(=O)(=O)c1ccc(N(C)Cc2ccc(C(F)(F)F)cc2)nc1,18.4 µM (active),–
CCC(CO)Oc1cc(NCc2ccccc2)c2ncn(C3CCCC3)c2c1 (stereo not drawn),–,-19%
COc1ccc(OC)c(NC(=O)CSc2nc3ccccc3nc2N2CCCCC2)c1,–,-8.4%
COc1ccc(C(=O)COC(=O)CN2C(=O)C3CC=CCC3C2=O)c(OC)c1 (stereo not drawn),–,1.38%
COc1ccccc1C(=O)NCCC(=O)N(C)Cc1cccnc1,–,6.48%
Cc1ccc(-n2ncc3c2CCCC3NC(=O)c2cnccn2)cc1C (stereo not drawn),20.6 µM (active),–
COc1ccc(S(=O)(=O)N2CCc3ccccc32)cc1C(=O)Nc1cc(S(C)(=O)=O)ccc1Cl,–,9.36%
C#CCOc1ccc(C2CC(=O)Nc3c2c(C)nn3-c2nc(C)cc(C)n2)cc1 (stereo not drawn),–,6.44%
COc1ccc(CCn2cc3c(c2-c2ccc(Br)cc2)c(=O)n(C)c(=O)n3C)cc1OC,–,-14.1%
CN(C)S(=O)(=O)c1ccc(C(=O)NCC(C)(C)N2CCOCC2)cc1,–,25.8%
COc1ccc(C(=O)OCC(=O)N2CC(=O)Nc3ccccc32)cc1Br,–,-7.14%
CC(C)(C)c1cc(C(=O)NN)n(Cc2ccc(Cl)cc2Cl)n1,–,-13.1%
Cc1nc2ccccc2c(-c2ccccc2)c1C(=O)c1ccccc1,23.1 µM (active),–
O=[N+]([O-])c1cc(S(=O)(=O)Nc2cccc(Cl)c2)ccc1N=Nc1c(O)[nH]c2ccccc12,20.6 µM (active),–
O=C(Nc1ccc(NC(=O)c2ccc3c(c2)OCO3)cc1)c1cccc(Cl)c1,–,3.66%
O=C(NCCS(=O)(=O)NCc1ccc(F)cc1)c1ccccc1,–,3.15%
CCOc1ccc(C(=O)/C=C/c2cn(CC(O)CN3CCCCCC3)c3ccccc23)cc1 (stereo not drawn),–,22.8%
Cc1ccc(-c2nc3ccccn3c2Nc2ccc(F)cc2)o1,–,11.6%
CCCCN1CC(COc2ccccc2)Oc2cccc(F)c2S1(=O)=O (stereo not drawn),–,-1.14%
Cc1oc(-c2ccccc2)nc1Cn1c(SCc2cccc(C(F)(F)F)c2)nc2cccnc21,25.9 µM (active),–
CCN(CC)S(=O)(=O)c1ccc(NC(=O)c2cccnc2Cl)c(NC(=O)c2cccnc2Cl)c1,20.6 µM (active),–
Cc1cccc(CC2(O)C(=O)Nc3ccccc32)n1 (stereo not drawn),–,-21.7%
NS(=O)(=O)c1ccc(CCNC(=O)NC2CCCCC2)cc1,–,2.98%
CC(C)[C@@H](C(=O)OCC(=O)c1ccc2c(c1)NC(=O)CO2)N1C(=O)c2ccccc2C1=O,–,-8%
CC[C@]12c3[nH]c4ccc(Cl)cc4c3CCN1C(=O)[C@@H](CC(=O)NCCCOC)C[C@@H]2C(=O)N1CCN(C(=O)c2ccco2)CC1,–,3.05%

Compound,Potency,"activity change, negative = inhibition"
COc1ccc(C(=O)OCC(=O)c2cc(C)n(CC3CCCO3)c2C)cc1[N+](=O)[O-] (stereo not drawn),–,-11.4%
Cc1cc(C)cc(NC(=O)CSc2oc(-c3ccccc3)nc2S(=O)(=O)c2ccc(Cl)cc2)c1,–,4.62% [at 9.27 µM]
COc1ccc(CC(=O)Nc2nc(-c3ccc(F)c(F)c3)cs2)cc1OC,1.84 µM (active),–
COc1ccc(C(=O)NCC(=O)N/N=C/c2ccc([N+](=O)[O-])s2)cc1OC,25.9 µM (active),–
Cc1cc(NC(=O)COC(=O)COc2ccc(Cl)cc2C)c([N+](=O)[O-])cc1C,–,14.2%
CC1CCCCC1NCC(=O)Nc1ccccc1C(=O)Nc1ccccc1 (stereo not drawn),–,-0.522%
COc1ccccc1N1CCN(S(=O)(=O)c2ccc(Cl)cc2)CC1,–,-28.2%
CCN1CCC2(CC1)N=C(c1ccc(F)cc1)C(=S)N2C(=O)c1ccc(C)cc1,16.4 µM (active),–
COc1cc(/C=N/NC(=O)c2ccccc2)ccc1OS(=O)(=O)c1ccccc1,inactive,–
CCC1([N+](=O)[O-])COC(c2ccc(C)cc2)OC1 (stereo not drawn),–,8.27%
COc1ccc(CNC(=O)c2cc3c(s2)-c2ccccc2OC3)cc1,–,8.62%
CCCCOc1ccc(-c2ncc(C(=O)OCC)c(N)n2)cc1,–,-13.9%
CCN(CC)C(=O)c1sc(NC(=O)c2ccco2)c(C#N)c1C,–,2.27%
CCN(CC)S(=O)(=O)c1cccc(NC(=O)c2ccc(S(=O)(=O)N3CCCC3)cc2)c1,23.1 µM (active),–
O=C(Nc1cccc(S(=O)(=O)N2CCOCC2)c1)C12CC3CC(CC(C3)C1)C2,–,1.01%
N#Cc1nc(Cc2cccc3ccccc23)oc1NCc1ccc2c(c1)OCO2,–,-27.6%
Cc1ccc(N=C2NC(=O)/C(=C/C=C/c3ccco3)S2)cc1C,–,-21.9%
CCOc1ccccc1NC(=O)COc1ccc(S(=O)(=O)N2CCCC2)cc1,–,8.32%
COc1ccc2c(c1)c(N1CCCC1=O)c(C(=O)Nc1ccc(OC)c(Cl)c1)n2C,–,-35.3%
CC[C@]1(C(=O)OC)[C@H]2C(=O)N(Cc3ccccc3)C(=O)[C@H]2[C@H]2CN=C(SCc3ccc(Cl)cc3)N21,–,-8.32%
COc1ccc(CNCCCNCc2ccc(OC)c(OC)c2)cc1OC,–,12.5%
COc1cc(OC)c(OC)cc1/C=N/Nc1ncnc2c1[nH]c1ccc(C)cc12,–,1.21%
O=S(=O)(c1ccc(Br)cc1)c1nnn2c1nc(NC1CCCCCC1)c1sccc12,–,2.63%
O=C(O)CSc1nccc2ccccc12,16.4 µM (active),–
C/C=C/c1ccc(OCC(=O)NNC(=O)CN(C)S(=O)(=O)c2ccc(C)cc2)c(OC)c1,–,2.15%

Compound,Potency,"activity change, negative = inhibition"
COc1ccc(CNc2nc(-c3ccc(Cl)cc3)cc(C(F)(F)F)n2)cc1,–,0.506% [at 9.27 µM]
CC[N+]1(CC)CC2=Cc3ccccc3CC2C1 (stereo not drawn),23.1 µM (active),–
COc1cc(OC)c(C(=O)OCC(=O)N2CC(=O)Nc3ccccc32)cc1OC,–,0.599%
COc1ccc(CC(=O)N/N=C(\C)c2ccccn2)cc1,14.6 µM (active),–
COc1ccc(N2CCN(C3=NS(=O)(=O)C(c4cccc(Br)c4)=C3C)CC2)cc1,–,2.1%
O=C(CNC1CCCCC1)NCC1(c2ccccc2)CCCC1,–,0.664%
N#CN1CCC(NC(=O)c2ccc(F)cc2)CC1,–,11.4%
COc1ccc(C)cc1Nc1nc2ccccc2c2nnc(C)n12,–,18.3%
O=C1N[C@@H](c2ccccc2)COC(=O)[C@H](Cc2ccc(F)cc2)C/C=C\C[C@@H]1CC(=O)N(CCO)Cc1ccccc1,–,-25.7%
CC(=NNC(=O)c1ccncc1)c1ccc(Cl)c(Cl)c1,–,-1.76%
Cc1ccc(C)c(N2CCN(C(=O)Cn3nc(C)c4sc5ccccc5c4c3=O)CC2)c1,–,-25.7%
COc1ccccc1C(=O)Nc1ccccc1C(=O)Nc1ccccc1,–,-15.1%
Cc1cccc(C)c1NC(=S)N1CCCCCC1,–,7.37%
O=C(CCC(=O)c1ccccc1)NCc1cccc(C(F)(F)F)c1,–,3.64%
Cc1ccc(NC(=O)NC2CCCCC2)cc1S(=O)(=O)N1CCOCC1,–,-20.2%
CCOC(=O)c1ccc(CSc2nnc3cc(C)c4ccccc4n23)cc1,–,15%
Brc1c(CSc2nncc3ccccc23)nc2ccccn12,8.2 µM (active),–
O=C(C1CCN(S(=O)(=O)c2cccs2)CC1)N1CCCCCC1,–,19.6%
Cn1nccc1CNC(=O)c1ccnn1C,–,-3.22%
COc1ccc(NC(=O)NC(C)c2c(-n3cccc3)sc(C)c2C)cc1OC (stereo not drawn),20.6 µM (active),–
COc1ccc(S(=O)(=O)N2CCOCC2)cc1NC(=O)CSc1nnc(NC2CC2)s1,–,-0.078%
COc1cccc(NS(=O)(=O)c2ccc(-c3coc(C)n3)cc2)c1,–,-27.9%
COc1ccc2sc(-c3ccc(N(C)C)cc3)c(-c3ccc4cc[nH]c4c3)c2c1,–,11%
